# In paper PMC8384837, “Expanding the binding specificity for RNA recognition by a PUF domain”:
# Residue numbers refer to the chain shown, from its start.
# How the values were obtained:
# Assay in all cases: yeast three-hybrid, YBZ-1, SC-Leu-His + 0.5 mM 3-AT, 4 days
# Settings in all cases: tags: N-Gal4 AD-HA kept; label: inside an RPR1-promoter hybrid RNA with tandem MS2 sites; ssRNA
# PUM1 PUF domain R3-MRL = PUM1 PUF domain R3-MRL (Homo sapiens, UniProt Q14671 828-1176, C935M;Q939L)
# In short: (§1)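 Repeat regions from input (SC-Leu) and selection (SC-Leu-His + 0.5 mM 3-AT) plates were PCR-amplified and Illumina-sequenced after four days of growth. The cells were strain YBZ-1 with a LexA–MS2 coat fusion and a HIS3 reporter, co-expressing Pumilio-1 PUF domain libraries and matching RNA elements from a centromeric plasmid. The interaction score is the log change in variant frequency from input to selection, taken in log2 with a pseudocount of 1 for absent variants.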
# PUM1 PUF domain R3-MRT = PUM1 PUF domain R3-MRT (Homo sapiens, UniProt Q14671 828-1176, C935M;Q939T)
# In short: as §1
# PUM1 PUF domain R2-RKQ = PUM1 PUF domain R2-RKQ (Homo sapiens, UniProt Q14671 828-1176, N899R;Y900K)
# In short: as §1
# PUM1 PUF domain R6-SRQ = molecular target: T1, PUM1 PUF domain R6-SRQ (Homo sapiens, UniProt Q14671 828-1176, N1043S;Y1044R)
# T1 sequence: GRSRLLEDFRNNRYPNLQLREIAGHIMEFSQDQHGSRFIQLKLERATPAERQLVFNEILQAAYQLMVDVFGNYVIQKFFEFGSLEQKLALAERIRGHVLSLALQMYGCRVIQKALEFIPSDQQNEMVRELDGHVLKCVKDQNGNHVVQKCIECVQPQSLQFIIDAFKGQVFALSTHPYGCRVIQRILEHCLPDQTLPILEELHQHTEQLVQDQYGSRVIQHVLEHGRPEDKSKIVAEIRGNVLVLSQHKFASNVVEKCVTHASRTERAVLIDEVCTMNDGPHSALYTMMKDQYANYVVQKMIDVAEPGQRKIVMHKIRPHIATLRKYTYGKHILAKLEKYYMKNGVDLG
# In short: as §1
# PUM1 PUF domain R6-QWL = molecular target: T2, PUM1 PUF domain R6-QWL (Homo sapiens, UniProt Q14671 828-1176, N1043Q;Y1044W;Q1047L)
# T2 sequence: T1 sequence with S216Q, R217W, Q220L
# In short: as §1
# PUM1 PUF domain R5-RQK = PUM1 PUF domain R5-RQK (Homo sapiens, UniProt Q14671 828-1176, C1007R;R1008Q;Q1011K)
# In short: as §1
# PUM1 PUF domain R5-GRS = PUM1 PUF domain R5-GRS (Homo sapiens, UniProt Q14671 828-1176, C1007G;Q1011S)
# Sequence of PUM1 PUF domain R5-GRS (Q14671 828-1176 C1007G/Q1011S): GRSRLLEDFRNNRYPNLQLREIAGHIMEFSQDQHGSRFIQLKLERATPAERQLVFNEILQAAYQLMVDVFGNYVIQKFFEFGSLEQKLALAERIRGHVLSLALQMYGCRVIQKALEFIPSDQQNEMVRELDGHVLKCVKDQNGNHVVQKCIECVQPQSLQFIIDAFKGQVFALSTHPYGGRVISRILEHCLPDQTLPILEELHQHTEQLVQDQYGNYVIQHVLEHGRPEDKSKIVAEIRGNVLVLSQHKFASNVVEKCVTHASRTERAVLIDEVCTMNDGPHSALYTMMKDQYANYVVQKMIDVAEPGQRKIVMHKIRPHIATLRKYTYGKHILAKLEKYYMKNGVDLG
# In short: as §1
# PUM1 PUF domain R5-KQW = PUM1 PUF domain R5-KQW (Homo sapiens, UniProt Q14671 828-1176, C1007K;R1008Q;Q1011W)
# In short: as §1
# PUM1 PUF domain R5-QAR = PUM1 PUF domain R5-QAR (Homo sapiens, UniProt Q14671 828-1176, C1007Q;R1008A;Q1011R)
# In short: as §1
# PUM1 PUF domain R1-KWV = PUM1 PUF domain R1-KWV (Homo sapiens, UniProt Q14671 828-1176, S863K;R864W;Q867V)
# In short: as §1
# PUM1 PUF domain R8-PWC = PUM1 PUF domain R8-PWC (Homo sapiens, UniProt Q14671 828-1176, N1122P;Y1123W;Q1126C)
# In short: as §1
# PUM1 PUF domain R8-NFR = PUM1 PUF domain R8-NFR (Homo sapiens, UniProt Q14671 828-1176, Y1123F;Q1126R)
# In short: as §1
# PUM1 PUF domain R8-GWH = PUM1 PUF domain R8-GWH (Homo sapiens, UniProt Q14671 828-1176, N1122G;Y1123W;Q1126H)
# In short: as §1
# PUM1 PUF domain R6-FHR = molecular target: T3, PUM1 PUF domain R6-FHR (Homo sapiens, UniProt Q14671 828-1176, N1043F;Y1044H;Q1047R)
# T3 sequence: T1 sequence with S216F, R217H, Q220R
# In short: as §1
# PUM1 PUF domain R6-LYM = molecular target: T4, PUM1 PUF domain R6-LYM (Homo sapiens, UniProt Q14671 828-1176, N1043L;Q1047M)
# T4 sequence: T1 sequence with S216L, R217Y, Q220M
# In short: as §1
# PUM1 PUF domain R6-AFF = molecular target: T5, PUM1 PUF domain R6-AFF (Homo sapiens, UniProt Q14671 828-1176, N1043A;Y1044F;Q1047F)
# T5 sequence: T1 sequence with S216A, R217F, Q220F
# In short: as §1
# PUM1 PUF domain R5-PHR = PUM1 PUF domain R5-PHR (Homo sapiens, UniProt Q14671 828-1176, C1007P;R1008H;Q1011R)
# In short: as §1
# PUM1 PUF domain R4-RMS = PUM1 PUF domain R4-RMS (Homo sapiens, UniProt Q14671 828-1176, N971R;H972M;Q975S)
# In short: as §1
# PUM1 PUF domain R5-WWQ = PUM1 PUF domain R5-WWQ (Homo sapiens, UniProt Q14671 828-1176, C1007W;R1008W)
# In short: as §1
# PUM1 PUF domain R5-EWD = PUM1 PUF domain R5-EWD (Homo sapiens, UniProt Q14671 828-1176, C1007E;R1008W;Q1011D)
# In short: as §1
sequence,measurement,setting,value
GGCUAGAACUAGUGGAUCCCCCGGCGCCCGGCGGCUCGAGCCCGGGUAAGUGUAAUUAGUCUGCAUGCCGCCGGGCGCCAUGCCUGCAGGUCGACUCUAGAAAACAUG,binding signal,PUM1 PUF domain R3-MRL,1.67 log2 enrichment (interaction score)
same,binding signal,PUM1 PUF domain R3-MRT,3.61 log2 enrichment (interaction score)
GGCUAGAACUAGUGGAUCCCCCGGCGCCCGGCGGCUCGAGCCCGGGUAAGUGUAAAGAGUCUGCAUGCCGCCGGGCGCCAUGCCUGCAGGUCGACUCUAGAAAACAUG,binding signal,PUM1 PUF domain R2-RKQ,2.92 log2 enrichment (interaction score)
GGCUAGAACUAGUGGAUCCCCCGGCGCCCGGCGGCUCGAGCCCGGGUAAGUGAAAAUAGUCUGCAUGCCGCCGGGCGCCAUGCCUGCAGGUCGACUCUAGAAAACAUG,binding signal,PUM1 PUF domain R6-SRQ,3.17 log2 enrichment (interaction score)
same,binding signal,PUM1 PUF domain R6-QWL,4.43 log2 enrichment (interaction score)
GGCUAGAACUAGUGGAUCCCCCGGCGCCCGGCGGCUCGAGCCCGGGUAAGUGUCAAUAGUCUGCAUGCCGCCGGGCGCCAUGCCUGCAGGUCGACUCUAGAAAACAUG,binding signal,PUM1 PUF domain R5-RQK,3.94 log2 enrichment (interaction score)
same,binding signal,PUM1 PUF domain R5-GRS,1.13 log2 enrichment (interaction score)
same,binding signal,PUM1 PUF domain R5-KQW,4.59 log2 enrichment (interaction score)
same,binding signal,PUM1 PUF domain R5-QAR,4.51 log2 enrichment (interaction score)
GGCUAGAACUAGUGGAUCCCCCGGCGCCCGGCGGCUCGAGCCCGGGUAAGUGUAAAUGGUCUGCAUGCCGCCGGGCGCCAUGCCUGCAGGUCGACUCUAGAAAACAUG,binding signal,PUM1 PUF domain R1-KWV,0.79 log2 enrichment (interaction score)
GGCUAGAACUAGUGGAUCCCCCGGCGCCCGGCGGCUCGAGCCCGGGUAAGCGUAAAUAGUCUGCAUGCCGCCGGGCGCCAUGCCUGCAGGUCGACUCUAGAAAACAUG,binding signal,PUM1 PUF domain R8-PWC,2.98 log2 enrichment (interaction score)
same,binding signal,PUM1 PUF domain R8-NFR,3.71 log2 enrichment (interaction score)
same,binding signal,PUM1 PUF domain R8-GWH,3.5 log2 enrichment (interaction score)
GGCUAGAACUAGUGGAUCCCCCGGCGCCCGGCGGCUCGAGCCCGGGUAAGUGUAAAUCGUCUGCAUGCCGCCGGGCGCCAUGCCUGCAGGUCGACUCUAGAAAACAUG,binding signal,PUM1 PUF domain R1-KWV,5.68 log2 enrichment (interaction score)
GGCUAGAACUAGUGGAUCCCCCGGCGCCCGGCGGCUCGAGCCCGGGUAAGUGUAAAUAGUCUGCAUGCCGCCGGGCGCCAUGCCUGCAGGUCGACUCUAGAAAACAUG,binding signal,PUM1 PUF domain R6-FHR,3.45 log2 enrichment (interaction score)
same,binding signal,PUM1 PUF domain R6-LYM,5.36 log2 enrichment (interaction score)
same,binding signal,PUM1 PUF domain R6-AFF,5.23 log2 enrichment (interaction score)
same,binding signal,PUM1 PUF domain R8-NFR,3.8 log2 enrichment (interaction score)
same,binding signal,PUM1 PUF domain R5-GRS,3.71 log2 enrichment (interaction score)
same,binding signal,PUM1 PUF domain R5-PHR,2.42 log2 enrichment (interaction score)
same,binding signal,PUM1 PUF domain R4-RMS,4.65 log2 enrichment (interaction score)
GGCUAGAACUAGUGGAUCCCCCGGCGCCCGGCGGCUCGAGCCCGGGUAAGUGUAAGUAGUCUGCAUGCCGCCGGGCGCCAUGCCUGCAGGUCGACUCUAGAAAACAUG,binding signal,PUM1 PUF domain R3-MRL,2.68 log2 enrichment (interaction score)
GGCUAGAACUAGUGGAUCCCCCGGCGCCCGGCGGCUCGAGCCCGGGUAAGUGUGAAUAGUCUGCAUGCCGCCGGGCGCCAUGCCUGCAGGUCGACUCUAGAAAACAUG,binding signal,PUM1 PUF domain R5-GRS,2.01 log2 enrichment (interaction score)
same,binding signal,PUM1 PUF domain R5-WWQ,2.01 log2 enrichment (interaction score)
same,binding signal,PUM1 PUF domain R5-EWD,2.28 log2 enrichment (interaction score)
GGCUAGAACUAGUGGAUCCCCCGGCGCCCGGCGGCUCGAGCCCGGGUAAGUGUUAAUAGUCUGCAUGCCGCCGGGCGCCAUGCCUGCAGGUCGACUCUAGAAAACAUG,binding signal,PUM1 PUF domain R5-RQK,4.75 log2 enrichment (interaction score)
same,binding signal,PUM1 PUF domain R5-GRS,4.35 log2 enrichment (interaction score)
same,binding signal,PUM1 PUF domain R5-KQW,2.43 log2 enrichment (interaction score)
same,binding signal,PUM1 PUF domain R5-WWQ,2.93 log2 enrichment (interaction score)
same,binding signal,PUM1 PUF domain R5-QAR,3.17 log2 enrichment (interaction score)
